Data: PubChem BioAssay (Tox21)
Activity calls are given as the source filed them. Calls follow the shape of the dose curve; as a rule, active = well fitted curve in the direction sought with a large enough effect in the repeat runs; inconclusive = weak or mixed curves; inactive = flat fitted curve, though single readings scatter.

test: qHTS assay to test for compound auto fluorescence at 590 nm (red) in HepG2 cells (AID 720674); settings: HepG2 autofluorescence, red 540/590 nm, 1 h; series mostly up to 91.3 µM
Source text: U.S. Tox21 Program National Center for Advancing Translational Sciences [NCATS] NIH Chemical Genomics Center [NCGC] U.S. Environmental Protection Agency [EPA] National Institutes of Environmental Health Sciences [NIEHS] National Toxicology Program [NTP] U.S. Food and Drug Administration [FDA] Tox21 Assay Overview: Compound auto fluorescence often interferes with screening of the compound library against various biological targets and signaling pathways. Some of these compounds may have fluorophoric properties. Such properties may interfere with the assay outputs resulting in false positives and/or negatives. To decrease such complications and ensure the compound activities are relevant in terms of biological response, the Tox21 10K compound library was screened for auto fluorescence. From the fluorophores used as reporter signals in our screening assays, the auto fluorescence equivalencies of compounds against three fluorophores have been evaluated: Triamterene, Fluorescein and Rose Bengal sodium for blue, green and red fluorescence, respectively. The fluorescence intensities were measured using Excitation/Emission wavelengths at 405/460nm, 485/535nm and 540/590nm for blue, green and red labels, respectively. This assay includes the red fluorescence data.
Tox21 Assay Protocol Summary: 2,000 HepG2 cells in 5 uL of culture medium (MEM containing 10% FBS) per well were dispensed into black wall/clear bottom 1536-well plates using a Multidrop Combi Dispenser (ThermoFisher Scientific, Waltham, MA). The assay plates were incubated overnight at 37 C to allow cell attachment to the well bottom, followed by the transfer of 23 nL compound or DMSO vehicle by a pintool work station (Kalypsys , San Diego, CA). After the assay plates were incubated for 1 hr at 37 C and 5% CO2, fluorescence intensities in the assay plates were measured by an Envision (PerkinElmer, Shelton, CT) plate reader using three labels for measuring blue, green and red fluorescence at […] 460, 535 and 590 nm respectively.

| Compound | outcome |
| --- | --- |
| CCN(CC)C(=O)/C(Cl)=C(\C)OP(=O)(OC)OC | inactive |
| CCCCCCCCOC(=O)c1ccccc1C(=O)OCCCCCCCC | inactive |
| C#C[C@]1(O)CC[C@H]2[C@@H]3CCC4=CC(=O)CC[C@]4(C)[C@H]3CC[C@@]21C | inactive |
| COc1ccc(C=O)cc1 | inactive |
| CCCCCc1cc(O)cc(O)c1 | inactive |
| c1ccc(P(c2ccccc2)c2ccccc2)cc1 | inactive |
| CCCCN(CC)c1c([N+](=O)[O-])cc(C(F)(F)F)cc1[N+](=O)[O-] | inactive |
| N#Cc1cc(Br)c(O)c(Br)c1 | inactive |
| CCN(N=O)C(N)=O | inactive |
| CCOP(=S)(OCC)O/N=C(\C#N)c1ccccc1 | inactive |
| Cc1cccc(N)c1N | inactive |
| C1=Cc2cccc3cccc1c23 | inactive |
| C#CCOS(=O)OC1CCCCC1Oc1ccc(C(C)(C)C)cc1 (stereo not given) | inactive |
| CCCCN(CCCC)N=O | inactive |
| C[C@]12CCC(=O)C[C@@H]1CC[C@@H]1[C@@H]2CC[C@]2(C)[C@@H](O)CC[C@@H]12 | inactive |
| CC(C)(c1cc(Cl)c(O)c(Cl)c1)c1cc(Cl)c(O)c(Cl)c1 | inactive |
| N#CC(Br)Br | inactive |
| Oc1cc(Cl)ccc1Oc1ccc(Cl)cc1Cl | inactive |
| O=[N+]([O-])c1c(Cl)c(Cl)c(Cl)c(Cl)c1Cl | inactive |
| C=CCc1ccc2c(c1)OCO2 | inactive |

| Compound | outcome |
| --- | --- |
| CC(C)(OOC(C)(C)c1ccccc1)c1ccccc1 | inactive |
| CCCCCCOC(=O)c1ccccc1C(=O)OCCCCCC | inactive |
| CCOc1cc(Oc2ccc(C(F)(F)F)cc2Cl)ccc1[N+](=O)[O-] | inactive |
| O=[N+]([O-])c1cccc2ccccc12 | inactive |
| CNC(=O)Oc1cccc2c1OC(C)(C)O2 | inactive |
| CCC(C)c1cc([N+](=O)[O-])cc([N+](=O)[O-])c1O (stereo not given) | inactive |
| N[C@@H](Cc1ccc(N(CCCl)CCCl)cc1)C(=O)O | inactive |
| COc1ccc(C(CN(C)C)C2(O)CCCCC2)cc1 (stereo not given) | inactive |
| O=P(O)(O)CCCl | inactive |
| O=c1oc2ccccc2c(O)c1C(CC(O)c1ccc(-c2ccc(Br)cc2)cc1)c1ccccc1 (stereo not given) | inactive |
| CCC(C)(c1ccc(O)cc1)c1ccc(O)cc1 | inactive |
| CCC(C)c1ccc(O)cc1 (stereo not given) | inactive |
| Clc1nc(Cl)nc(Cl)n1 | inactive |
| Oc1cc(Cl)ccc1Cl | inactive |
| Cc1ccc(OP(=O)(Oc2ccc(C)cc2)Oc2ccc(C)cc2)cc1 | inactive |
| c1nc[nH]n1 | inactive |
| CC(C)NC(C)C | inactive |
| CNC(=O)N(C)c1nnc(C(C)(C)C)s1 | inactive |
| CC(C)N(C(=O)SCC(Cl)=C(Cl)Cl)C(C)C | inactive |
| CCC(C)(C)c1ccc(O)cc1 | inactive |
